Measurements taken from publication PMC5540273 (PLoS ONE, 2017).

The molecules below were run on T1, JNK3.
T1 construct: gene MAPK10
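Note: kd values determined as follow-up on hits from a single-replicate KINOMEscan panel screen.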

Q: Which Kd does the source give for CCc1nc(-c2cccc(C)c2)c(-c2ccnc(NC(=O)c3ccccc3)c2)s1 here?
A: 0.19 µM

Q: Which Kd does the source give for CN1CCC(n2cnc(-c3ccc(F)cc3)c2-c2ccnc(NC3CCNCC3)n2)CC1 [SB-229482] here?
A: 0.14 µM

Q: Which Kd does the source give for COC(=O)c1c(-c2ccccc2)c2cc(Cl)ccc2c(=O)n1Cc1ccc(S(C)(=O)=O)cc1 here?
A: 0.014 µM

What follows are molecules tested on KIT.

Q: With COc1ccc(NC(=O)Nc2ccc(C)c(-c3ccc(C(=O)Nc4ccncc4)cc3)c2)cc1 [GSK1398475] as the molecule, how does the Kd read?
A: 0.044 µM

Q: How did the Kd turn out when O=C(Nc1ccccc1)Nc1ccc(Oc2ccc3nccn3n2)cc1 was run?
A: 0.099 µM

Q: How did the Kd turn out when Cn1cc(-c2ccc3c(c2)CCN3C(=O)Cc2cccc(C(F)(F)F)c2)c2c(N)ncnc21 [GSK2606414] was run?
A: 5.2 µM

Q: For COc1cc2c(Nc3cccc(NC(=O)c4ccccc4)c3)ncnc2cc1OCCCN1CCOCC1 [GSK223810], which Kd is on record?
A: 0.3 µM

Q: For O=C(Nc1n[nH]c2nc(-c3ccco3)c(Br)cc12)c1ccc(CN2CCCC2)cc1.O=C(O)[C@H](O)[C@@H](O)C(=O)O [SB-742352], which Kd is on record?
A: 0.066 µM

Q: With Cn1ccc2ncnc(Oc3ccc(NC(=O)Nc4cccnc4)c(Cl)c3)c21 as the molecule, how does the Kd read?
A: 0.047 µM

Q: Which Kd does the source give for Cc1ccc(NC(=O)c2cccc(C#N)c2)cc1-c1ccc(C(=O)Nc2ccncc2)cc1 [GSK1398463] here?
A: 0.31 µM

The molecules below were run on MARK2.

Q: Which Kd does the source give for Cl.Cn1ccc(-c2cccc(Nc3ccnc4cc(-c5nccs5)ccc34)c2)n1 [GW525701] here?
A: > 10 µM

Q: With CCn1c(-c2ccncc2)nc2cnccc21 [SB-735216] as the molecule, how does the Kd read?
A: > 10 µM

Q: With O=c1cc(N2CCOCC2)nc2n(Cc3cccc(Cl)c3)ccn12 [GSK2296823] as the molecule, how does the Kd read?
A: > 10 µM

Each molecule was assayed on T2, MEK5.
T2 construct: gene MAP2K5

Q: Which Kd does the source give for CCc1nc(-c2cccc(N(C)S(=O)(=O)c3ccccc3)c2)c(-c2ccnc(Nc3ccc(N4CCN(C(C)=O)CC4)nc3)n2)s1 [GSK1645895] here?
A: 0.007 µM

Q: Which Kd does the source give for CC(=O)Nc1n[nH]c2ncc(-c3ccccc3)cc12 [SB-548492] here?
A: 0.29 µM

Q: Cl.Cn1ccc(-c2cccc(Nc3ccnc4cc(-c5nccs5)ccc34)c2)n1 [GW525701] was tested. Which Kd did it give?
A: 0.96 µM

Q: How did the Kd turn out when Oc1ccc2ncnc(Nc3ccc(OCc4ccccc4)cc3)c2c1 [GI262866] was run?
A: 0.082 µM

Q: CS(=O)(=O)CCNCc1ccc(-c2ccc3ncnc(Nc4ccc(OCc5ccccc5)c(Cl)c4)c3c2)o1.Cl [GW574783] was tested. Which Kd did it give?
A: 1 µM

Q: For COc1cc2ncnc(Nc3ccc(OCc4ccccc4Br)c(Cl)c3)c2cc1OC.Cl [GI261590], which Kd is on record?
A: 0.098 µM

Q: Cn1ccc2ncnc(Nc3ccc(Oc4cccc(Cl)c4)c(Cl)c3)c21 was tested. Which Kd did it give?
A: 0.025 µM

Q: Which Kd does the source give for Cl.c1ccc(Cn2ccc3cc(Nc4ncnc5ccccc45)ccc32)cc1 [GW275568] here?
A: 0.77 µM

Q: With OCCOCCn1ccc2ncnc(Nc3ccc(Oc4cccc(Cl)c4)c(Cl)c3)c21 as the molecule, how does the Kd read?
A: 0.2 µM

Q: Which Kd does the source give for COc1ccc(-c2oc3ncnc(N)c3c2-c2ccc(OC)cc2)cc1 [SB-589132] here?
A: 3 µM

Q: For COc1cc2c(Nc3cccc(NC(=O)c4ccccc4)c3)ncnc2cc1OCCCN1CCOCC1 [GSK223810], which Kd is on record?
A: 0.94 µM

Q: O=C(CCO)NCCn1ccc2ncnc(Nc3ccc(Oc4cccc(C(F)(F)F)c4)c(Cl)c3)c21 was tested. Which Kd did it give?
A: 0.015 µM

Q: For Cl.c1ccc(Cn2ncc3cc(Nc4ncnc5ccccc45)ccc32)cc1 [GW273749], which Kd is on record?
A: 0.09 µM

Q: For O=C(Nc1n[nH]c2nc(-c3ccco3)c(Br)cc12)c1ccc(CN2CCCC2)cc1.O=C(O)[C@H](O)[C@@H](O)C(=O)O [SB-742352], which Kd is on record?
A: 0.55 µM
